This is an account of results in PubChem BioAssay AID431 (Sanford-Burnham Center for Chemical Genomics, 2006).

SMILES strings stand for the structures. The whole screen tested about 63,000 compounds, of which about 1,100 (1.7%) were called active. The full list was thinned out, with actives kept by preference. Entries with a potency or affinity are not part of this list. Unmarked numbers belong to inactive results.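 Rule for the calls: active = compounds whose percent cytotoxicity in the single-dose primary screen, scaled between solvent and toxic-drug controls, exceeds 50; inactive = the rest.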

The assay in a line: cytotoxicity in KRAS-transformed pancreatic duct cells, primary screen, cell-based, fluorescence, HTS (AID 431).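 Note: 0% = DMSO solvent wells and 100% = doxorubicin-treated wells.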 As to conditions: HPDE-C7K KRASV12 cells, Alamar Blue viability, 48 h; at 10 µM; active compounds read high. In general terms: The colour change of resazurin is a common sign of viable cells or microbes.
With `O=C(O)c1ccc(CSc2n[nH]c(-c3ccco3)n2)cc1`, the cytotoxicity was -2.9%. `CC(O)C(O)C(O)C(O)C1NCCS1` (stereo not given): the cytotoxicity is 5.8%. As to `Cc1c(C(=O)OC2CCCC2)[nH]c2c1C(=O)CC(c1ccco1)C2` (stereo not given), the cytotoxicity was 53.7% (active). `Cc1oc(C)c2c(=O)ccc3c(c12)OC(N)=C(C#N)C3c1ccccc1` (stereo not given): the cytotoxicity was -7.8%. `COc1nc(Nc2nc3ccccc3c(=O)[nH]2)nc2ccc(C)cc12`: the cytotoxicity is 91.7% (active). Consider `CCCn1nc(NC(=O)c2cccs2)c2cc3cc(OC)ccc3nc21`, for which the cytotoxicity was -25.3%. Next, `CCOC(=O)CSc1nc2cc(OC)ccc2cc1C#N`: 12.3%; `CC(=O)C1=C(C)N=c2s/c(=C/c3ccc4c(c3)OCO4)c(=O)n2C1c1ccc(N(C)C)cc1` (stereo not given): -0.2%; `O=C(c1ccco1)N1CCN(C(=O)c2cccn3c(=O)c4c5c(sc4nc23)CCCC5)CC1`: -9.7%. For `Cn1cnnc1SCc1ccc(C#N)cc1`, the cytotoxicity is 2.3%. Consider `CC(C)=C(C#N)c1nc2ccccc2s1`, for which the cytotoxicity was -11.4%. For `CCC1(C)Cc2c(sc3c2c(=O)n(C)c2nnc(SCc4ccccc4)n32)CO1` (stereo not given), the cytotoxicity is 3.4%. For the compound `CC(C)(C)OC(=O)N1CCC(c2c(C(=O)O)cnn2-c2ccccc2Cl)CC1`, the cytotoxicity is 1%. Turning to `Cc1cc(C)nc(NC(=O)c2cccc(Cl)c2)n1`, the cytotoxicity is -1.9%. With `O=C(NCC1CCCO1)C1CCN(C(=O)c2ccc(Cl)cc2)CC1` (stereo not given) the figure was -4.1%; with `CC1(C)CNC(=O)c2sc(NC(=O)CN3CCOCC3)nc2C1`, 0.1%.

Regarding `CCOC(=O)COc1ccc(S(=O)(=O)NCCC2=CCCCC2)cc1`, the cytotoxicity is 53.1% (active).

`O=C(CSc1nc2ccccc2s1)Nc1ncccn1`: the cytotoxicity was -2%.

Regarding `COc1ccc(N2CCN(C(=O)c3ccc(-n4nc(C)cc4C)cc3)CC2)cc1`, the cytotoxicity was 2.6%. With `C=CCn1c(N)c(C(=O)OCCC)c2nc3ccccc3nc21`, the cytotoxicity is 7.1%. In the case of `CCOc1ccc(Nc2cc(C)nc(N3CCOCC3)n2)cc1`, the cytotoxicity was -19.5%.

Consider `O=C(NCc1ccco1)c1sc(=S)n2c1[nH]c(=O)c1ccccc12`, for which the cytotoxicity is 81.4% (active). Turning to `COc1ccc(OC)c(-n2c(O)cnc2Nc2nc(C)cc(C)n2)c1`, the cytotoxicity is -6.2%. With `N#Cc1c(NC(=O)CCN2C(=O)c3ccccc3C2=O)oc(-c2ccccc2)c1-c1ccccc1`, the cytotoxicity was 2.4%. As for `CCc1nnc(NC(=O)c2ccc(COc3ccc(C)cc3)o2)s1`, the cytotoxicity was -2.5%.

For the compound `Cc1nnc(SCC(=O)N2CCN(S(=O)(=O)c3ccccc3)CC2)[nH]c1=O`, the cytotoxicity is 1.8%.

Consider `CCC(C)n1nccc1NC(=O)C(C)OC(=O)c1cc2ccccc2[nH]1` (stereo not given), for which the cytotoxicity was 7%. As for `COc1ccc(N(C(=O)c2ccc(S(=O)(=O)N3CCOCC3)cc2)C2C=CS(=O)(=O)C2)cc1` (stereo not given), the cytotoxicity is -10.3%. `Cc1nc2c(-c3ccccc3)c(C)nn2c(C)c1CCC(=O)N1CCOCC1`: the cytotoxicity was -17%. Turning to `N#CC1=C(SCC(=O)c2ccccc2)NC2=C(C(=O)CCC2)C1c1ccco1` (stereo not given), the cytotoxicity was 41.2%. As to `O=C(Nc1ccc2c(c1)nc1n2CCN(C2CCCCC2)C1)c1ccco1`, the cytotoxicity is -30.2%. Consider `CC(Oc1ccc(Cl)cc1Cl)C(=O)NCCCn1ccnc1` (stereo not given), for which the cytotoxicity was 2.8%. For `Cc1cccc(C(=O)NC2CC3CCCC(C2)N3C(=O)NC2CCCCC2)c1` (stereo not given), the cytotoxicity was -1.9%. As for `CCOc1ccccc1OCC(=O)O`, the cytotoxicity was 6.8%.

Turning to `NC(=O)c1c(NC(NC(=O)c2ccco2)(C(F)(F)F)C(F)(F)F)sc2c1CCCC2`, the cytotoxicity is 51.3% (active).

As for `O=c1[nH]c(NCCO)nc2c1C1(CCCCC1)Cc1ccccc1-2`, the cytotoxicity was 17.6%. Consider `CCn1c2c(c3cc(C(=O)O)ccc31)CCCC2=O`, for which the cytotoxicity was -19.1%. `CCCCN(CC)S(=O)(=O)c1ccc(C(=O)Nc2nnc(-c3cccs3)o2)cc1`: the cytotoxicity was 52.7% (active). Next, `O=C(CN1CCCCC1)Nc1ccccc1NC(=O)CN1CCCCC1`: -8.2%; `O=C(Nc1nc2c(s1)CCCC2)c1cc2n(n1)C(C(F)(F)F)CC(C1CC1)N2` (stereo not given): 52.5% (active); `CCc1ccc2c(c1)C(C)=CC(C)(C)N2`: -4.3%.

With `CCOC(=O)c1csc(NC(=O)c2ccccc2)n1`, the cytotoxicity is -0.2%. On to `Cc1ccc(C(=O)CC(C(=O)O)n2cccn2)cc1` (stereo not given), for which the cytotoxicity was -4.8%. For the compound `O=S(=O)(Nc1ccc(-c2cn3ccsc3n2)cc1)c1ccc2c(c1)OCCO2`, the cytotoxicity is 53.9% (active). In the case of `O=C(C1CCCN(S(=O)(=O)c2ccc(Br)s2)C1)N1CCCCCC1` (stereo not given), the cytotoxicity was -15.2%.

As for `Cc1ccc2[nH]c3c(c2c1)CN(C(=O)CN1CCN(c2ccccc2)CC1)CC3`, the cytotoxicity is 24.5%. On to `CCC(C)(C)n1nnnc1C(c1ccc(C)cc1)N1CCN(Cc2cccnc2)CC1` (stereo not given), for which the cytotoxicity was -32%.

For `COc1ccc(-c2nc(CS(=O)CC(=O)NCC3CCCO3)c(C)o2)cc1` (stereo not given), the cytotoxicity was -1.7%. With `N=c1c2c(-c3ccccc3)c(-c3ccccc3)oc2ncn1CCCN1CCOCC1` the figure was 55.5% (active); with `CC(C)COc1ccc(C2NC(=O)NC2=O)cc1` (stereo not given), 3.8%; with `CC1(C)Cc2ccccc2-c2nnc(SCC(=O)Nc3ccc4c(c3)OCO4)n21`, 4.9%. For the compound `O=C(O)c1ccccc1C(=O)c1cccs1`, the cytotoxicity was -9.3%. With `O=C(CC12CC3CC(CC(C3)C1)C2)N1CCOCC1` the figure was -7.8%. Regarding `CC(C)c1ccc(O)c(N)c1`, the cytotoxicity is 8%. Take `CCOc1ccc(NS(=O)(=O)c2ccc3[nH]c(=O)oc3c2)cc1`: the cytotoxicity is 11.8%.

Take `Cn1cc(/C=N/n2cnc3sc4c(c3c2=O)CCCC4)c2ccccc21`: the cytotoxicity is 7.8%. For the compound `O=C(Nc1ccc(Cl)cn1)c1cc2ccccc2o1`, the cytotoxicity is -4.1%. With `Cc1ccc2cc(CN(Cc3ccc(F)cc3)Cc3nnnn3C3CCCC3)c(=O)[nH]c2c1` the figure was 31.6%; with `COc1cccc(NC(=O)NCc2cccn2C)c1`, -7%; with `CC1(C)Cc2c(sc3c2c(=N)n(Cc2ccco2)c(=O)n3CC(=O)Nc2ccc(Cl)cc2)CO1`, 52.6% (active).
